Holding throughout (test): DAPPL (digital affinity profiling via proximity ligation, sequencing); 10 mM Tris-HCl pH 7.5, 50 mM NaCl, 1 mM DTT, 4% glycerol, room temperature, 30 min; GST-TFs on glutathione beads, 16-mer random dsDNA library, 0.1% formaldehyde crosslink after washing; high values mean tight binding
The target of one assay is T1, FEV (Homo sapiens, UniProt Q99581 1-238).
T1 sequence: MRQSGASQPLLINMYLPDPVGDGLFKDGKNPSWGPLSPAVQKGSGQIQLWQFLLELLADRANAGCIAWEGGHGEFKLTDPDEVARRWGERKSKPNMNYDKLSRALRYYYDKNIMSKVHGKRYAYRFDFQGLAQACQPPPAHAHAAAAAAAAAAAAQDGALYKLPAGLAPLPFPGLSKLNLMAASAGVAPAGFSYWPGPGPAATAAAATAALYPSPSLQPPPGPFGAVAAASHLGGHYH
The settings on record: protein: recombinant; tags: N-terminal GST; dsDNA, one strand shown. In short, it runs like this:
(§1)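 Human transcription factors fused to GST were expressed in yeast, captured on glutathione beads, given DNA barcodes and pooled with a GST-only negative control. Pools were incubated with 200 nmole of a 16-mer random double-stranded DNA library in Tris/NaCl/DTT/glycerol buffer at room temperature for 30 min. They were then washed, crosslinked with 0.1% formaldehyde, proximity-ligated (BsaI/T4 ligase, 1 h, 37 °C), PCR-amplified and sequenced on an Illumina NextSeq500. Binding signal is each 6-mer's read frequency for a factor divided by its frequency for the GST control.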

The target in the next assay is ETV5 (Homo sapiens, UniProt P41161 1-510). The settings on record: protein: recombinant; tags: N-terminal GST; dsDNA, one strand shown. In a few lines: as §1
ETV5, sequence (P41161 whole entry): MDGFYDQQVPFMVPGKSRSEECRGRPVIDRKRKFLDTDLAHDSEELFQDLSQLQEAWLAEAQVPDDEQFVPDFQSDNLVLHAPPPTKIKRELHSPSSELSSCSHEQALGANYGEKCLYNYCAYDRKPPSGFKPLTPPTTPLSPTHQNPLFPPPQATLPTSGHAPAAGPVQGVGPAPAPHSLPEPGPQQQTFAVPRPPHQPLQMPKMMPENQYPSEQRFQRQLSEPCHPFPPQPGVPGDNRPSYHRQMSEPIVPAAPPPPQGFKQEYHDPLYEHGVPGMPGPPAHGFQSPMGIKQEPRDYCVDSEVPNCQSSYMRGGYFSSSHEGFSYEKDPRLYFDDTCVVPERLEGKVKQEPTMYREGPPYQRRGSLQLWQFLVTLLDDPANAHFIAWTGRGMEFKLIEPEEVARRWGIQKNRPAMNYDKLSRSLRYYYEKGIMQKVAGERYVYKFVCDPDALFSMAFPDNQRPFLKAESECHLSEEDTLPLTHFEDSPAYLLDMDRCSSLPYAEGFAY
Another assay has as its target HSF1 (Homo sapiens, UniProt Q00613 1-529). The following applies: protein: recombinant; tags: N-terminal GST; chain copies: 3; dsDNA, one strand shown. In a few lines:
as §1

For another assay, the target named is T2, SPIC (Homo sapiens, UniProt Q8N5J4 1-248).
T2 sequence: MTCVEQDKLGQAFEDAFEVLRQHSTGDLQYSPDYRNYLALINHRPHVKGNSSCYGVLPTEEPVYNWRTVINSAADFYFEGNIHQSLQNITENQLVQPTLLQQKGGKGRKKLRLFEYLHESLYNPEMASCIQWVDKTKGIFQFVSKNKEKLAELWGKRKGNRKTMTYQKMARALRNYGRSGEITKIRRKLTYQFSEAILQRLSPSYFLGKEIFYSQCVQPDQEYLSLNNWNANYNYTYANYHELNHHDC
The following applies: protein: recombinant; tags: N-terminal GST; dsDNA, one strand shown. In a few lines:
as §1

The target of a further assay is ELF4 (Homo sapiens, UniProt Q99607 1-663). The settings on record: protein: recombinant; tags: N-terminal GST; dsDNA, one strand shown. In short, it runs like this:
as §1

The next assay has as its target T3, ELK4 (Homo sapiens, UniProt P28324-2 1-405).
T3 sequence: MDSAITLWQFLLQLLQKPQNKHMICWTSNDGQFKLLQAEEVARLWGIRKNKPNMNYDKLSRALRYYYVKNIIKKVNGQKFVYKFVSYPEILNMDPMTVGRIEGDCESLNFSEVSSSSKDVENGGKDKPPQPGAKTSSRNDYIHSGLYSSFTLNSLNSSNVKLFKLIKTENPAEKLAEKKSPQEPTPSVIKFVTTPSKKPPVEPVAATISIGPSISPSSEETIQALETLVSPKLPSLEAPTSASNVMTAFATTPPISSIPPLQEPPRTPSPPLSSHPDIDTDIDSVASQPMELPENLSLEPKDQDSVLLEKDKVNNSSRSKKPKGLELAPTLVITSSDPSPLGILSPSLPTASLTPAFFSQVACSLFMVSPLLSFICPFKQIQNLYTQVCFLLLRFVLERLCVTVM
The following applies: protein: recombinant; tags: N-terminal GST; dsDNA, one strand shown. In short, it runs like this: as §1

For the next assay, the target named is T4, ETV2 (Homo sapiens, UniProt O00321 1-342).
T4 sequence: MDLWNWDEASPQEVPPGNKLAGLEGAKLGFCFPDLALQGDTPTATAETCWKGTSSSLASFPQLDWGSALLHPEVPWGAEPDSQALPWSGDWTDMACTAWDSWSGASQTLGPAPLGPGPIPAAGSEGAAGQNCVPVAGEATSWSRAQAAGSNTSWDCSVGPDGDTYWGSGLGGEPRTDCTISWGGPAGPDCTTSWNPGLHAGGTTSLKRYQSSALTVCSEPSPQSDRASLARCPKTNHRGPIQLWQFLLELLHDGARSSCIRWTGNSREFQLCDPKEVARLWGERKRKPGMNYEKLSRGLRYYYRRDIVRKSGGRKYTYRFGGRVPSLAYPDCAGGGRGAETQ
The following applies: protein: recombinant; tags: N-terminal GST; dsDNA, one strand shown. In short, it runs like this: as §1

Another assay addresses T5, ELF3 (Homo sapiens, UniProt P78545 1-371).
T5 sequence: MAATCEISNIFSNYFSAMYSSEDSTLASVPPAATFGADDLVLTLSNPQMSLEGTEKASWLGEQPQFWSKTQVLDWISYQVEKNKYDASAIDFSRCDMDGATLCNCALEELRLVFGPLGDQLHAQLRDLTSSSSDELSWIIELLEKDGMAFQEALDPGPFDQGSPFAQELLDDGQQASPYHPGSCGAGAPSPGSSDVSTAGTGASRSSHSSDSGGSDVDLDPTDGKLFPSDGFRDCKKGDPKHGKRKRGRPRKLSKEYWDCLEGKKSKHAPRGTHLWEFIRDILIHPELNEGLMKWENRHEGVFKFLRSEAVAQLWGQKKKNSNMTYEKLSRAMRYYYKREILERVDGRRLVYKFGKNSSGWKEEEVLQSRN
The settings on record: protein: recombinant; tags: N-terminal GST; dsDNA, one strand shown. In a few lines: as §1

In a further assay the target is ETV1 (Homo sapiens, UniProt P50549 1-477). The following applies: protein: recombinant; tags: N-terminal GST; dsDNA, one strand shown. In short, it runs like this: as §1
ETV1, sequence (P50549 whole entry): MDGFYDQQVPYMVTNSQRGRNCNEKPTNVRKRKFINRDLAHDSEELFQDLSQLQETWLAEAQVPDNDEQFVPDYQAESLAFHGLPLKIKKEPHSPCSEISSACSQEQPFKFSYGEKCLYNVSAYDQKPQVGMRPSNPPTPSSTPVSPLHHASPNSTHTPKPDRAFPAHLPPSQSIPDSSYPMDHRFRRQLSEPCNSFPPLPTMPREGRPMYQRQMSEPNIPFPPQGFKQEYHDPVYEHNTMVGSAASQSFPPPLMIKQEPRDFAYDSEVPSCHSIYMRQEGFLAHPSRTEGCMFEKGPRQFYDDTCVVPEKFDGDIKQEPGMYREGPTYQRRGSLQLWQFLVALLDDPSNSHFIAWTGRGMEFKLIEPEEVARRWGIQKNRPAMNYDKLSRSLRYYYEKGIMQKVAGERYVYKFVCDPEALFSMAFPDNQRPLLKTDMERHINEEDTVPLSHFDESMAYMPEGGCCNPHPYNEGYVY

We go through eight sequences from article PMC7862700, “An all-to-all approach to the identification of sequence-specific readers for epigenetic DNA modifications on cytosine”.

HSF1, sequence (Q00613 whole entry): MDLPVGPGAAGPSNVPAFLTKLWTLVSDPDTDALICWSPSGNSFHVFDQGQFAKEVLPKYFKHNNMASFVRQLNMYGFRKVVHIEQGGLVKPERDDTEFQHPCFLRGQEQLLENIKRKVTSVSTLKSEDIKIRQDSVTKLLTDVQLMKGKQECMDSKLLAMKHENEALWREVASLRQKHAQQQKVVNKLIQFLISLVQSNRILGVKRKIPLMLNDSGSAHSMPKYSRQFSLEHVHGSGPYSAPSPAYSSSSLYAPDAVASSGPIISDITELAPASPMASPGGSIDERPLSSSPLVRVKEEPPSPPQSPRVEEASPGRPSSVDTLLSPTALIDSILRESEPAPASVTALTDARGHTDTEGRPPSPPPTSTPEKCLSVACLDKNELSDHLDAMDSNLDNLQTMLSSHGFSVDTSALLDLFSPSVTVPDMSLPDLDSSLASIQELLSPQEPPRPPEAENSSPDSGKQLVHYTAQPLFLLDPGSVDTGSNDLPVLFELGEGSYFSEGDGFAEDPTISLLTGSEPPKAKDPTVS
ELF4, sequence (Q99607 whole entry): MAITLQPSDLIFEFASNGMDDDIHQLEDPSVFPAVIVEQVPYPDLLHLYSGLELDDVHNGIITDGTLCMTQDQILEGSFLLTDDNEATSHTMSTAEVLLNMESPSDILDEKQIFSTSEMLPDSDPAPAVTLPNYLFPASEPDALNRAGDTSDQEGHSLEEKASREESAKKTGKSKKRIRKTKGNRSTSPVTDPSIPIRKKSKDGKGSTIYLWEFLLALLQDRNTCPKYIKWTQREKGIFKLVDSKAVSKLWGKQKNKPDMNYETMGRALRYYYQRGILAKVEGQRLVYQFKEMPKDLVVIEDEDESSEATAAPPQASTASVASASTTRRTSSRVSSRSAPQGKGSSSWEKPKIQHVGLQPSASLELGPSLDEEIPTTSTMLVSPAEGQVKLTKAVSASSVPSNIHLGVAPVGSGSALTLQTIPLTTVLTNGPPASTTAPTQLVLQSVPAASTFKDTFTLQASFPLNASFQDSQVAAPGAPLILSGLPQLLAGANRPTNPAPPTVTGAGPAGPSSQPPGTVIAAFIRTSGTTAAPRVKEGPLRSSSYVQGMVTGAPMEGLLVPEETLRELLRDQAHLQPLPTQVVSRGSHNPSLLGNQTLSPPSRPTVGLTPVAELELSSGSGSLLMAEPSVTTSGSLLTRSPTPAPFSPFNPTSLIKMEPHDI

Turning to TGCCCG, the binding signal with FEV is 1.27 fold enrichment (6-mer frequency, TF over GST control); in the assay with ETV5, 1.21 fold enrichment (6-mer frequency, TF over GST control); with HSF1 it was 1.01 fold enrichment (6-mer frequency, TF over GST control); in the assay with SPIC, 1.34 fold enrichment (6-mer frequency, TF over GST control); in the assay with ELF4 it was 1.21 fold enrichment (6-mer frequency, TF over GST control); with ELK4, 1.16 fold enrichment (6-mer frequency, TF over GST control). Besides, the binding signal in the assay with ETV2 was 1.26 fold enrichment (6-mer frequency, TF over GST control); with ELF3 it was 1.32 fold enrichment (6-mer frequency, TF over GST control); in the assay with ETV1, 1.21 fold enrichment (6-mer frequency, TF over GST control).

As for AGTTTC, the binding signal was 1.23 fold enrichment (6-mer frequency, TF over GST control) in the assay with FEV; 1.33 fold enrichment (6-mer frequency, TF over GST control) in the assay with ETV5; 1.38 fold enrichment (6-mer frequency, TF over GST control) with HSF1; 1.16 fold enrichment (6-mer frequency, TF over GST control) with SPIC; 1.2 fold enrichment (6-mer frequency, TF over GST control) with ELF4; 1.13 fold enrichment (6-mer frequency, TF over GST control) with ELK4. The binding signal in the assay with ETV2 was 1.21 fold enrichment (6-mer frequency, TF over GST control); with ELF3 it was 1.14 fold enrichment (6-mer frequency, TF over GST control); with ETV1 it was 1.29 fold enrichment (6-mer frequency, TF over GST control).

Take CGACCC: the binding signal was 1.17 fold enrichment (6-mer frequency, TF over GST control) in the assay with FEV; 1.3 fold enrichment (6-mer frequency, TF over GST control) with ETV5; 1.03 fold enrichment (6-mer frequency, TF over GST control) with HSF1; 1.23 fold enrichment (6-mer frequency, TF over GST control) with SPIC; 1.31 fold enrichment (6-mer frequency, TF over GST control) with ELF4; 1.17 fold enrichment (6-mer frequency, TF over GST control) in the assay with ELK4. Besides, the binding signal in the assay with ETV2 was 1.39 fold enrichment (6-mer frequency, TF over GST control); in the assay with ELF3, 1.2 fold enrichment (6-mer frequency, TF over GST control); in the assay with ETV1 it was 1.23 fold enrichment (6-mer frequency, TF over GST control).

Turning to ACCATC, the binding signal with FEV was 1.13 fold enrichment (6-mer frequency, TF over GST control); in the assay with ETV5, 1.11 fold enrichment (6-mer frequency, TF over GST control); in the assay with HSF1, 1.14 fold enrichment (6-mer frequency, TF over GST control); with SPIC it was 1.02 fold enrichment (6-mer frequency, TF over GST control); in the assay with ELF4 it was 1.12 fold enrichment (6-mer frequency, TF over GST control); in the assay with ELK4, 1.13 fold enrichment (6-mer frequency, TF over GST control). Besides, the binding signal in the assay with ETV2 was 1.06 fold enrichment (6-mer frequency, TF over GST control); with ELF3, 1.19 fold enrichment (6-mer frequency, TF over GST control); in the assay with ETV1, 1.03 fold enrichment (6-mer frequency, TF over GST control).

In the case of CATGAA, the binding signal in the assay with FEV was 1.03 fold enrichment (6-mer frequency, TF over GST control); with ETV5, 1.07 fold enrichment (6-mer frequency, TF over GST control); with HSF1, 1.05 fold enrichment (6-mer frequency, TF over GST control); with SPIC it was 1.16 fold enrichment (6-mer frequency, TF over GST control); with ELF4 it was 1.1 fold enrichment (6-mer frequency, TF over GST control); with ELK4, 1.11 fold enrichment (6-mer frequency, TF over GST control). Moreover, the binding signal in the assay with ETV2 was 1.06 fold enrichment (6-mer frequency, TF over GST control); in the assay with ELF3, 1.15 fold enrichment (6-mer frequency, TF over GST control); with ETV1, 1.08 fold enrichment (6-mer frequency, TF over GST control).

Take GAAATG: the binding signal is 1.77 fold enrichment (6-mer frequency, TF over GST control) with FEV; 1.7 fold enrichment (6-mer frequency, TF over GST control) with ETV5; 1.1 fold enrichment (6-mer frequency, TF over GST control) with HSF1; 1.56 fold enrichment (6-mer frequency, TF over GST control) with SPIC; 1.49 fold enrichment (6-mer frequency, TF over GST control) with ELF4; 1.65 fold enrichment (6-mer frequency, TF over GST control) in the assay with ELK4. Also, the binding signal is 1.55 fold enrichment (6-mer frequency, TF over GST control) with ETV2; 1.78 fold enrichment (6-mer frequency, TF over GST control) in the assay with ELF3; 1.58 fold enrichment (6-mer frequency, TF over GST control) with ETV1.

With CCGACA, the binding signal with FEV was 1.31 fold enrichment (6-mer frequency, TF over GST control); with ETV5, 1.24 fold enrichment (6-mer frequency, TF over GST control); in the assay with HSF1 it was 1.03 fold enrichment (6-mer frequency, TF over GST control); in the assay with SPIC, 1.34 fold enrichment (6-mer frequency, TF over GST control); in the assay with ELF4, 1.13 fold enrichment (6-mer frequency, TF over GST control); with ELK4 it was 1.14 fold enrichment (6-mer frequency, TF over GST control). For the same sequence, the binding signal in the assay with ETV2 is 1.32 fold enrichment (6-mer frequency, TF over GST control); with ELF3 it was 1.18 fold enrichment (6-mer frequency, TF over GST control); with ETV1 it was 1.28 fold enrichment (6-mer frequency, TF over GST control).

On to CAACGA, for which the binding signal with FEV was 1.01 fold enrichment (6-mer frequency, TF over GST control); in the assay with ETV5 it was 1.02 fold enrichment (6-mer frequency, TF over GST control); with HSF1 it was 1 fold enrichment (6-mer frequency, TF over GST control); with SPIC, 1.1 fold enrichment (6-mer frequency, TF over GST control); in the assay with ELF4, 1.1 fold enrichment (6-mer frequency, TF over GST control); with ELK4 it was 1.14 fold enrichment (6-mer frequency, TF over GST control). In addition, the binding signal is 1.01 fold enrichment (6-mer frequency, TF over GST control) with ETV2; 1.08 fold enrichment (6-mer frequency, TF over GST control) in the assay with ELF3; 1 fold enrichment (6-mer frequency, TF over GST control) with ETV1.
